For assay [1] the following is noted: Ebola virus entry assay, blue channel (ratio component).
For assay [2] the following is noted: Ebola virus entry reporter assay, green channel fluorescence. (A reporter such as luciferase makes a cellular process visible.)
The conditions of assay [3]: Ebola virus entry cell assay, ratio channel.
A short description of assay [4]: Immunotoxin (HA22) sensitization/mitigation study. Vehicle arm (PBS) (AID 1159510). Further: potency means the concentration at half of the fitted maximal effect. The conditions noted are these: cancer cells viability with PBS vehicle (HA22 study); series mostly up to 46.1 µM.
Assay [5] can be described thus: Immunotoxin (SS1P) sensitization/mitigation study. Vehicle arm (DMEM) (AID 1159513). Further: potency means the concentration at half of the fitted maximal effect. The conditions noted are these: cell viability with vehicle (DMEM); series mostly up to 46.1 µM.
Assay [6] in a line: qHTS assay for measurement of the activity of small molecule inhibitors on Zika virus induced Caspase-3 activity in human iPSC derived neural progenitor cells (hNPCs) (AID 1224857; active means well fitted inhibition curve with a large enough effect; further: nearly all actives have a fitted effect of over 65% in size). The conditions noted are these: hNPCs ZIKV-induced caspase-3/7, Caspase-Glo luminescence, 6 h; series mostly up to 45.7 µM. The procedure, abridged:
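Caspase-3/7 induction by a 6-hour ZIKV infection was quantified with a luminescent Caspase-Glo 3/7 reagent incubated 30 minutes at room temperature. Compounds were preincubated with hNPCs for 1 hour; inhibition was calculated against uninfected and infected control wells.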

Assay [7] can be described thus: qHTS assay for measurement of the activity of small molecule inhibitors on Zika virus induced Caspase-3 activity in human astrocytoma cells (AID 1224859; active means well fitted inhibition curve with a large enough effect). The conditions noted are these: SNB-19 ZIKV-induced caspase-3/7, luminescence, 6 h; series mostly up to 45.7 µM. A digest of the protocol:
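In SNB-19 cells plated at 250 cells/well and grown 16-20 h, compounds were applied 1 h before ZIKV (2 FFU/cell). Six hours later caspase-3/7 luminescence was recorded.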
(In general: In qHTS, concentration-response curves come from the screen itself.)

Each structure is given as a SMILES string. Results filed as inconclusive are left out. For some of these results: Potency and affinity values are given separately. Activity calls are given as the source filed them.

As for `Nc1nc(-c2ccccc2)c(Br)c(=O)[nH]1`, in assay [1], the outcome was inactive.

In the case of `CC1(C)O[C@@H]2C[C@H]3[C@@H]4C[C@H](F)C5=CC(=O)C=C[C@]5(C)[C@@]4(F)[C@@H](O)C[C@]3(C)[C@]2(C(=O)CO)O1`, the result in assay [1] was inactive.

In the case of `CC1COc2c(N3CCN(C)CC3)c(F)cc3c(=O)c(C(=O)O)cn1c23` (stereo unspecified), the result in assay [1], in assay [2] and in assay [3] was inactive.

`Nc1ccc(S(=O)(=O)c2ccc(N)cc2)cc1`: the outcome in assay [1], in assay [2] and in assay [3] was inactive.

As for `NC(=O)N1c2ccccc2C=Cc2ccccc21`, the outcome in assay [1], in assay [2] and in assay [3] was inactive.

With `S=c1nc[nH]c2nc[nH]c12`, the result in assay [1], in assay [2] and in assay [3] was inactive. The Potency in assay [4] and in assay [5] was 0.605 µM (active) throughout.

Take `NC(N)=Nc1nc(CSCC/C(N)=N/S(N)(=O)=O)cs1`: the outcome in assay [1] and in assay [3] was inactive.

For the molecule `CN1C(C(=O)Nc2ccccn2)=C(O)c2ccccc2S1(=O)=O`, the outcome in assay [1] and in assay [3] was inactive.

In the case of `Cc1noc(NS(=O)(=O)c2ccc(N)cc2)c1C`, the outcome in assay [1], in assay [2] and in assay [3] was inactive.

`Nc1nc(Cl)nc2c1ncn2[C@@H]1O[C@H](CO)[C@@H](O)[C@@H]1F`: the outcome in assay [1] and in assay [3] was inactive.

What is called AC50 is the concentration at which the activity in the assay is half-maximal. On to `CC[C@H]1OC(=O)[C@H](C)[C@@H](O[C@H]2C[C@@](C)(OC)[C@@H](O)[C@H](C)O2)[C@H](C)[C@@H](O[C@@H]2O[C@H](C)C[C@H](N(C)C)[C@@H]2O)[C@](C)(O)C[C@@H](C)CN(C)[C@H](C)[C@@H](O)[C@]1(C)O`, for which the result in assay [1] and in assay [2] was inactive. Also, the AC50 in assay [3] is 2.51 µM (active).

As for `C=CCN1C[C@H](C(=O)N(CCCN(C)C)C(=O)NCC)C[C@@H]2c3cccc4[nH]cc(c34)C[C@H]21`, the result in assay [1] was inactive. Moreover, the AC50 in assay [3] is 15.8 µM (active).

Take `O=C(N[C@H](CO)[C@H](O)c1ccc([N+](=O)[O-])cc1)C(Cl)Cl`: the outcome in assay [1], in assay [2] and in assay [3] was inactive.

Consider `C[N+]1(C)CCCC(OC(=O)C(O)(c2ccccc2)c2ccccc2)C1` (stereo unspecified), for which the outcome in assay [1], in assay [2] and in assay [3] was inactive.

Regarding `CO[C@@]1(NC(=O)Cc2cccs2)C(=O)N2C(C(=O)O)=C(COC(N)=O)CS[C@@H]21`, the outcome in assay [1], in assay [2] and in assay [3] was inactive.

Regarding `O=C1CN=C(c2ccccc2)c2cc([N+](=O)[O-])ccc2N1`, the outcome in assay [1], in assay [2], in assay [3], in assay [6] and in assay [7] was inactive.

For the molecule `COc1c(N2C[C@@H]3CCCN[C@@H]3C2)c(F)cc2c(=O)c(C(=O)O)cn(C3CC3)c12`, the result in assay [1], in assay [2] and in assay [3] was inactive.

Consider `CC(O)(P(=O)(O)O)P(=O)(O)O`, for which the result in assay [1], in assay [2] and in assay [3] was inactive.

For the molecule `CCS(=O)(=O)CCn1c([N+](=O)[O-])cnc1C`, the outcome in assay [1], in assay [2] and in assay [3] was inactive.

For `O=c1[nH]c(=O)n([C@H]2C[C@H](O)[C@@H](CO)O2)cc1F`, the result in assay [1] and in assay [3] was inactive.

On to `C#CCN[C@@H]1CCc2ccccc21`, for which the outcome in assay [1], in assay [2] and in assay [3] was inactive.

`NCC[C@H](O)C(=O)N[C@@H]1C[C@H](N)[C@@H](O[C@H]2O[C@H](CN)[C@@H](O)[C@H](O)[C@@H]2O)[C@H](O)[C@@H]1O[C@H]1O[C@H](CO)[C@@H](O)[C@H](N)[C@@H]1O`: the outcome in assay [1], in assay [2] and in assay [3] was inactive.

For the molecule `COc1cc(C(=O)NS(=O)(=O)c2ccccc2C)ccc1Cc1cn(C)c2ccc(NC(=O)OC3CCCC3)cc12`, the result in assay [1], in assay [2] and in assay [3] was inactive.

With `COCCCOc1ccnc(CS(=O)c2nc3ccccc3[nH]2)c1C` (stereo unspecified), the result in assay [1], in assay [2] and in assay [3] was inactive.

Take `CCC1=C(C)CN(C(=O)NCCc2ccc(S(=O)(=O)NC(=O)NC3CCC(C)CC3)cc2)C1=O` (stereo unspecified): the outcome in assay [1], in assay [2] and in assay [3] was inactive.

Take `CCC1(C)CC(=O)NC1=O` (stereo unspecified): the result in assay [1], in assay [2] and in assay [3] was inactive.

For the molecule `C[C@H](CS)C(=O)N1CCC[C@H]1C(=O)O`, the outcome in assay [1], in assay [2] and in assay [3] was inactive.

These data come from PubChem BioAssay (NCATS).
